Source: PubChem BioAssay (National Center for Advancing Translational Sciences (NCATS))
Pol III holo inh: qHTS Assay for Inhibitors of DNA Polymerase III Holoenzyme System | reconstituted DNA polymerase III holoenzyme replication, biochemical | Potency, µM (doses to about 57.1 µM), without a hit: at the top dose activity change, negative = inhibition | 71,000 tested, 0.25% active | AID 603, 2007; note: potency is the fitted concentration of half-maximal effect; % is set by controls: 0 for no effect and ±100 for the full control effect
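Reconstituted *E. coli* holoenzyme (0.35 nM Pol III, 1 nM beta, 154 nM SSB, 2 nM primase) was preincubated with compound for 15 min at RT. Synthesis on 1.4 nM ssM13Gori ran 35 min, then was stopped with PicoGreen/EDTA and read as dsDNA fluorescence.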
Epigenetic mod: qHTS Assay for Epigenetic Modulators; mouse C127i GFP locus derepression, cytometry, 30 h; 68,000 tested, 0.09% active; Potency, µM (series often up to 46.1 µM), for inactives: top-dose GFP derepression (activation); AID 597, 2007; note: % of control where 0% means no effect
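Locus derepression in mouse mammary C127i cells whose integrated CMV-GFP reporter is normally silent; GFP expression after 30 h compound treatment was quantified by counting fluorescent cells.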
Tau filament bind: qHTS Assay for Tau Filament Binding; Microtubule-associated protein tau (Homo sapiens), P10636; recombinant tau filaments, thioflavin S fluorescence, 15 h; filaments grown with octadecylsulfate alongside compound; Potency, µM (top dose mostly 57.1 µM), inactives show at the highest dose activity change, negative = inhibition; 71,000 tested, 2% active; AID 596, 2007;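 note: potency is the fitted concentration of half-maximal effect; % is set by controls: 0 for no effect and ±100 for the full control effect; actives lower thioflavin S fluorescence by blocking filaments or displacing dye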
Target sequence (P10636 whole entry, looked up): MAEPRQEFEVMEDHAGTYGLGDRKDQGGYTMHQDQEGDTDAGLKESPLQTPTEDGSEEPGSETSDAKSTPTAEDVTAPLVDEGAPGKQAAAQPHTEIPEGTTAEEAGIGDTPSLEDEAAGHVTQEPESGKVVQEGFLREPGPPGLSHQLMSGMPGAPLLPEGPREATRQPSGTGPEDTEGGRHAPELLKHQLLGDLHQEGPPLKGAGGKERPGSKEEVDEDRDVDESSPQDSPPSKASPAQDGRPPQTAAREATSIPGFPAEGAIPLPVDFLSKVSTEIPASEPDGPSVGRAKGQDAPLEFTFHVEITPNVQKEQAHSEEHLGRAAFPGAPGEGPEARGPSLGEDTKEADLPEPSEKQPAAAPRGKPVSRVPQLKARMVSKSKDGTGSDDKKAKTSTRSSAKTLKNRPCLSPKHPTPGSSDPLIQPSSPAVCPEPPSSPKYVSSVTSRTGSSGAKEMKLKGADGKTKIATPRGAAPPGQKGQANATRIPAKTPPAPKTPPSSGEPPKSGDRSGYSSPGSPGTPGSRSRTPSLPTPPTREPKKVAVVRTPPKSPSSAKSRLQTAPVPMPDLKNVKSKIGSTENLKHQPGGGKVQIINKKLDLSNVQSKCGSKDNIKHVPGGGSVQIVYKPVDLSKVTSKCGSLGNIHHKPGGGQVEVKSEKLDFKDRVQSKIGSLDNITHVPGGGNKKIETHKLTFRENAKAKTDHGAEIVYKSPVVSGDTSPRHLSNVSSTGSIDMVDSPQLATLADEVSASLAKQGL
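Quantitative HTS: thioflavine S signal from ODS-induced tau filaments, excited at 450 nm, emission 510 nm. Conditions: 1 uM tau, 30 uM ODS, 15 h at 37 C, pH 7.4.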
15-hLO inh: qHTS Assay for Inhibitors of 15-hLO (15-human lipoxygenase); Polyunsaturated fatty acid lipoxygenase ALOX15 (Homo sapiens), P16050; 74,000 tested, 1.4% active; Potency, µM (doses to about 57.1 µM), without a hit: top-dose activity change, negative = inhibition, actives largely listed as inhibitors; AID 887, 2007; purified 15hLO-1, xylenol orange hydroperoxide absorbance; note: potency is the fitted concentration of half-maximal effect; % is set by controls: 0 for no effect and ±100 for the full control effect; nearly all actives have a fitted effect of over 55% in size
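40 nM 15hLO-1 + cpd, 15 min RT; start w/ 50 uM AA (final), 6 min RT; stop/detect w/ 200 uM XO + 300 uM Fe(II) in 50 mM H2SO4, 30 min; A573/A405. Buffer 25 mM Hepes pH 7.5, 0.01% Triton X-100. No-enzyme wells as negative control.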
HBB splice mod: qHTS Assay for Modulators of Hemoglobin Beta Chain Splicing; HBB splicing reporter cell assay, activation; EGFP reporter with mutant IVS2-654 intron; response scale: normalised to 500 nM splice-correcting PNA; Potency, µM (titrated, usually from 46.1 µM), inactives show at the highest dose activation, usual class: activators; 65,000 tested, 0.06% active; AID 925, 2007; note: potency is the fitted concentration of half-maximal effect; 0% is about no effect
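Compounds were applied for 2 days to HeLa EGFP-654 cells, 500/well in Optimem with 2% FCS. The reporter's EGFP is disrupted by mis-splicing of beta-globin intron IVS2-654. Readout: summed well GFP fluorescence from 488 nm laser scanning; reference was 500 nM antisense […] 654 PNA.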
Ub-GFP proteasome: Ubiquitin-GFP Assay; 67,000 tested, under 10 active; Potency, µM (doses to about 45.9 µM), inactives show at the highest dose activation (GFP accumulation), actives largely listed as activators; Ubiquitin-GFP reporter cells, proteasome inhibition, GFP fluorescence; response scale: untreated = 0%, 10 µM MG-132 = 100%; active = well fitted activation curve with a large enough effect, not every such curve was filed as active; inconclusive = small, poorly fitted or top-dose-only effect, or another doubt; inactive = no such curve, though single readings can be large or run the other way; note: potency is the fitted concentration of half-maximal effect
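GFP accumulation read-out: laser plate cytometry counting ubiquitin(G76V)-GFP-expressing U2OS cells after 4 hr compound exposure at 37 °C. Titrations spanned 46 uM to 2.9 nM; 0% = basal, 100% = 10 uM MG-132; concentration-response curves fitted.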
Starred values were filed as active, the others as inactive; i = inactive; ? = inconclusive; · = no result given; ! = not confirmed by another sample; [ ] = another dose, or the depositor's remark. Rows were chosen to be rich in hits. Some 3.2% of all compounds tested hit in one or more screens of this group. Unless noted, calls come from the whole dose curve; as a rule, active = well fitted curve in the direction sought with a large enough effect; inconclusive = small, poorly fitted or top-dose-only effect, or another doubt; inactive = no such curve, though single readings can be large; an effect the other way counts as inactive or inconclusive.

SMILES | Pol III holo inh | Epigenetic mod | Tau filament bind | 15-hLO inh | HBB splice mod | Ub-GFP proteasome
Nc1ncnc2c1ncn2[C@@H]1O[C@@H](CO)[C@H](O)[C@@H]1O | -6% | -2% | -8% | -4% | 1% | -5%
O=C(O)c1cc(Cl)cc(Cc2cc(Cl)cc(C(=O)O)c2O)c1O | 12%[11.4 µM] | -7%[9.22 µM] | 2%[11.4 µM] | 2%[11.4 µM] | 1%[9.22 µM] | -5%[9.17 µM]
Cc1ccc(C2=C(Cl)C(=O)C(c3ccc(C)cc3)=C(Cl)C2=O)cc1 | -16%[11.4 µM] | -3%[9.22 µM] | -2%[11.4 µM] | ? | 3%[9.22 µM] | -8%[9.17 µM]
Nc1nc2ccccc2[nH]1 | 2% | · | -14% | 0% | -1% | ·
CC(=O)Nc1ccccc1-c1nc2ccc(C(=O)N3CCN(c4ccccc4)CC3)cc2[nH]c1=O | -4% | · | 16µM* | 3% | 0% | -8%
COc1cc2ccccc2cc1C(=O)Nc1ccc(N2CCN(C)CC2)cc1 | -6% | 0% | 3.2µM* | 11% | 1%[57.5 µM] | -1%
CCOc1ccc(OCC)c(NS(=O)(=O)c2cccc3nsnc23)c1 | -4% | 4% | 25µM* | -11% | 0% | -1%
CN(C)c1ccc(NC(=O)CCCc2ccccc2)cc1 | -2% | -3% | 20µM* | 10µM* | 0% | 1%
CN(C)c1ccc(N/C=C/C(=O)c2ccccc2)cc1 | -4% | 0% | 16µM* | ? | 2% | -5%
COCc1cc(CN2CCCC2)c(O)c2ncccc12 | -3% | ? | -16% | 2.5µM* | -2% | -9%
Cc1ccc(NC2c3ncccc3C(=O)N2c2ccccc2C)cc1C (stereo unspecified) | -1% | -2% | ? | 25µM* | 3% | -3%
c1ccc(-c2nc(N3CCCCCC3)c3ccccc3n2)nc1 | -14% | 2% | 13µM* | 25% | 0% | -3%
O=C(O)c1cccc(C[C@H](Br)C(=O)O)c1 | -8%[11.4 µM] | 10%[9.22 µM] | 1%[11.4 µM] | -6%[11.4 µM] | 2%[9.22 µM] | 5%[9.17 µM]
O=C(Cn1cnnn1)OCC(=O)c1ccc(Cl)s1 | 2% | -2% | 10µM* | -26% | 13µM* | -1%
COc1ccc(O)c(-c2c(-c3ccc(Cl)cc3)n[nH]c2C)c1 | -2% | 0% | -23% | 25µM* | 4%[0.369 µM] | ·
Cc1ccc2[nH]c(=O)c(C(c3nnnn3CC3CCCO3)N3CCCc4ccccc43)cc2c1 (stereo unspecified) | -6% | 8% | 18% | 1.3µM* | · | -1%
CC(C)(C)c1ccc(S(=O)(=O)/C=C\C#N)cc1 | -8% | 0% | 24% | -8% | 0% | -7%
Cc1ccc2[nH]c(=O)c(CN(CCc3ccccc3)C(c3nnnn3Cc3ccco3)C(C)C)cc2c1 (stereo unspecified) | -4% | ? | 36% | ? | · | -5%
CC1=C(/C=C/C(C)=C/C=C/C(C)=C/C(=O)Nc2ccc(O)cc2)C(C)(C)CCC1 | -10% | · | 3.2µM* | ? | -1% | ·
O=c1c2c([nH]c3ccccc13)C(=C1CCCC1)CC2 | · | · | · | 20µM* | · | ·
COC(=O)c1ccccc1NS(=O)(=O)c1ccc2c3c(cccc13)C(=O)N2 | 2% | 1% | 16µM* | -12% | -1% | 0%
Cc1nn2cc(-c3ccc(N)cc3)nc2s1 | -10% | 1% | 16µM* | -3% | · | 4%
Cc1ccc(OC2C(O)COC2/C=C/C#Cc2ccc(C(C)(C)C)cc2)cc1 (stereo unspecified) | · | · | · | 3.2µM*! | 0%[9.22 µM] | ·
O=C(NCCCCN1CCCC1)c1ccc(Cc2nc3ccccc3[nH]2)cc1 | · | · | · | 4% | · | ·
Cn1c(=O)c2[nH]c(CCC(=O)O)nc2n(C)c1=O | -3%[11.4 µM] | -2%[9.22 µM] | 7%[11.4 µM] | -6%[11.4 µM] | 4%[9.22 µM] | 11%[9.17 µM]
SMILES | Pol III holo inh | Epigenetic mod | Tau filament bind | 15-hLO inh | HBB splice mod | Ub-GFP proteasome
CC(C)=NO[C@@H](C)c1cc(-c2c(C)cc(C)cc2C)no1 | · | · | · | -1%[11.4 µM] | 1%[9.22 µM] | ·
O=C(Nc1ccc2c(c1)OCO2)c1cc2ncc(Br)cn2n1 | -10% | 0% | 25µM* | -22% | -1% | -1%
CCc1nc2oc3ccccc3c(=O)c2c(=O)n1CCOC | 10% | 0% | -15% | 3% | 1% | 3%
CCCCNC(=O)c1ccc(Cc2nc3ccccc3[nH]2)cc1 | · | · | · | -9% | · | ·
COc1cccc2c1C(=O)c1c(O)c3c(c(O)c1C2=O)C[C@@](O)(C(C)=O)C[C@@H]3O[C@H]1C[C@H](N)[C@H](O)[C@H](C)O1 | 0.16µM* | -4%[20.6 µM] | 0.13µM* | 1% | 0% | -4%
CCc1ccc2oc(-c3cc(N)ccc3Cl)nc2c1 | -3% | 5% | 7% | ? | · | 2%
CCOC(=O)c1c(C)nc2sccn12 | -3% | 0% | -3% | 5% | -1% | 14%
O=C(NCCCCN1CCCC1)c1ccc(-n2c(=O)c(=O)[nH]c3ccccc32)cc1 | · | · | · | -1% | · | ·
O=C(CCN1CCCCC1)Nc1cccc(Cl)c1 | · | 2%[20.6 µM] | · | · | · | ·
O=C(O)C(Cl)(c1ccccc1)c1ccccc1 | 0%[11.4 µM] | 7%[9.22 µM] | 7%[11.4 µM] | 2%[11.4 µM] | 0%[9.22 µM] | -4%[9.17 µM]
COC(=O)C1=C(C)NC(C)=C(C(=O)OCCN(C)Cc2ccccc2)[C@@H]1c1cccc([N+](=O)[O-])c1 | -3% | -2% | 32µM* | -13% | 1% | 0%
O=C(Nc1ccc2nc(-c3ccco3)[nH]c2c1)c1ccco1 | -10% | -1% | 2% | -2% | · | 11%
